Counter-ions that a name gives are not always drawn. ± gives the standard deviation of the averaged measurements.
Columns and labels:
[1] = system: E18 rat cortical neuron-glia co-culture; experiment: fiber score / MBP score (myelination specific beyond OL differentiation) (ratio); higher = more myelination-specific MBP alignment; details: treatment time: 8 days (DIV5-DIV13)
In short: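 Library compounds were applied at 1 or 5 µM in myelination medium, DIV5 to DIV13, to primary E18 rat cortical co-cultures grown at 20,000 cells/well in 96-well plates. After 4 % paraformaldehyde fixation and MBP/Olig2/DAPI immunostaining, four 10X fields per well in duplicate wells were scored. Each value is continuous MBP fiber length per Olig2+ nucleus divided by thresholded MBP area × intensity per Olig2+ nucleus.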

[2] = system: E18 rat cortical neuron-glia co-culture; experiment: myelination (MBP fiber length per Olig2+ nucleus), % of 1 µM DAPT response (DMSO = 0) (% of DAPT); higher = more myelination, active = 50 or more; details: treatment time: 8 days (DIV5-DIV13)
In short: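 Library compounds at 1 or 5 µM in myelination medium were applied from DIV5 to DIV13 to papain-dissociated E18 rat cortical co-cultures seeded at 20,000 cells/well on poly-d-lysine/laminin 96-well plates. Fixed cells (4 % paraformaldehyde) were immunostained for MBP and Olig2 with DAPI, and four 10X fields were analysed in each duplicate well. Continuous straight MBP fiber length per Olig2+ nucleus was set to 0 for 0.1 % DMSO and to 100 for a 1 µM positive control.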

Row | Structure (SMILES) | fiber score / MBP score ([1]; 1 µM) | fiber score / MBP score ([1]; 5 µM) | myelination ([2]; 1 µM) | myelination ([2]; 5 µM)
1 | O=C(C1CCCCC1)N1CC(=O)N2CCc3ccccc3C2C1 (stereo unspecified) [Praziquantel] | 1.03 | 0.947 | 7.75 (inactive) | -1.87 (inactive)
2 | CC(C)(C#N)c1cc(Cn2cncn2)cc(C(C)(C)C#N)c1 [Anastrozole] | 0.803 | 0.734 | -5.96 (inactive) | -11.9 (inactive)
3 | CCC(=O)NS(=O)(=O)c1ccc(-c2c(-c3ccccc3)noc2C)cc1 [Parecoxib] | 0.57 | 1.01 | -22.9 (inactive) | 1.22 (inactive)
4 | O=C1CN2Cc3c(ccc(Cl)c3Cl)N=C2N1 [Anagrelide hydrochloride] | 0.9 | 0.706 | -1.07 (inactive) | -10 (inactive)
5 | OCCN1C[C@H](O)[C@@H](O)[C@H](O)[C@H]1CO [Miglitol] | 0.881 | 0.788 | -7.81 (inactive) | -16.8 (inactive)
6 | CC(Oc1c(Cl)cccc1Cl)C1=NCCN1 (stereo unspecified) [lofexidine] | 0.929 | 1.1 | -15.8 (inactive) | 2.57 (inactive)
7 | Cc1c(OCC(F)(F)F)ccnc1C[S+]([O-])c1nc2ccccc2[nH]1 (stereo unspecified) [Lansoprazole] | 0.767 | 1.37 | -17.3 (inactive) | 65.6
8 | Cc1onc(-c2ccccc2)c1C(=O)N[C@@H]1C(=O)N2[C@@H]1SC(C)(C)[C@@H]2C(=O)O [Oxacillin] | 0.974 | 0.897 | -4.75 (inactive) | -10.5 (inactive)
9 | O=C(O[C@H]1[C@H](Oc2ccccc2COC(=O)C2(O)C=CCCC2=O)O[C@H](CO)[C@@H](O)[C@@H]1O)c1ccccc1 (stereo partly specified) [Tremulacin] | 0.746 | 2.76 | -11.2 (inactive) | 30.4 (inactive)
10 | COc1ccc2c3c1O[C@H]1C[C@@H](O)C=C[C@@]31CCN(C)C2 [Galantamine] | 0.69 | 0.673 | -60.3 (inactive) | -40.7 (inactive)
11 | C=CC1=C(C(=O)O)N2C(=O)[C@@H](NC(=O)/C(=N\O)c3csc(N)n3)[C@H]2SC1 [Cefdinir] | 0.926 | 0.824 | 1.23 (inactive) | -0.0683 (inactive)
12 | CN(C)CCC=C1c2ccccc2COc2ccccc21 [Doxepin] | 0.859 ± 0.061 | 0.732 ± 0.042 | -6.24 (inactive) | -4.42 (inactive)
13 | NC1CCN(c2cccc(Cl)n2)CC1 | 1.09 | 0.551 | 4.32 (inactive) | -35 (inactive)
14 | CNNCc1ccc(C(=O)NC(C)C)cc1 [Procarbazine] | 0.937 | 1.09 | -6.44 (inactive) | -0.797 (inactive)
15 | CCN1CCN(C(=O)N[C@@H](C(=O)N[C@@H]2C(=O)N3[C@@H]2SC(C)(C)[C@@H]3C(=O)O)c2ccccc2)C(=O)C1=O [Piperacillin] | 0.703 | 0.948 | -13.4 (inactive) | 5.13 (inactive)
16 | O=C(c1ccc(F)cc1)C1CCN(CCn2c(=S)[nH]c3ccccc3c2=O)CC1 [Altanserin] | 0.994 | 0.605 | 0.872 (inactive) | -16.1 (inactive)
17 | CC(C(=O)O)c1ccc(CC2CCCC2=O)cc1 (stereo unspecified) [loxoprofen] | 0.944 | 0.875 | 1.34 (inactive) | -10.6 (inactive)
18 | CC1CNc2c(cccc2S(=O)(=O)N[C@@H](CCCNC(=N)N)C(=O)N2CC[C@@H](C)C[C@@H]2C(=O)O)C1 (stereo partly specified) [Argatroban] | 0.647 | 0.566 | -43.9 (inactive) | -49.9 (inactive)
19 | O=C1Nc2ccccc2/C1=C1/Nc2ccccc2C1=O [Indirubin] | 0.896 | 0.71 | -4.48 (inactive) | -14.5 (inactive)
20 | N=C(N)NC(=O)c1nc(Cl)c(N)nc1N [Amiloride] | 0.887 | 0.827 | -12.4 (inactive) | 16.9 (inactive)
21 | NC(N)=Nc1nc(CSCC/C(N)=N/S(N)(=O)=O)cs1 [Famotidine] | 0.875 | 0.752 | -13.8 (inactive) | -21.2 (inactive)
22 | CC(C)n1c(/C=C/C(O)CC(O)CC(=O)O)c(-c2ccc(F)cc2)c2ccccc21 (stereo unspecified) [Fluvastatin] | 0.312 | 0.319 | -15.7 (inactive) | -13.7 (inactive)
23 | CC(C)(C(=O)O)c1ccc(C(O)CCCN2CCC(C(O)(c3ccccc3)c3ccccc3)CC2)cc1 (stereo unspecified) [Fexofenadine] | 0.774 | 0.82 | 0.24 (inactive) | 0.141 (inactive)
24 | COc1cc2nc(N3CCN(C(=O)c4ccco4)CC3)nc(N)c2cc1OC [Prazosin] | 0.568 | 1 | -38.1 (inactive) | 3.87 (inactive)
25 | COC(=O)C1=C(C)NC(C)=C(C(=O)OCCN(C)Cc2ccccc2)C1c1cccc([N+](=O)[O-])c1 (stereo unspecified) [Nicardipine] | 0.629 | 0.824 | -8.17 (inactive) | -21.2 (inactive)

Row | Structure (SMILES) | fiber score / MBP score ([1]; 1 µM) | fiber score / MBP score ([1]; 5 µM) | myelination ([2]; 1 µM) | myelination ([2]; 5 µM)
26 | CCn1cc(C(=O)O)c(=O)c2cc(F)c(N3CCN(C)CC3)cc21 [Pefloxacin] | 1 | 0.8 | -8.57 (inactive) | -12.3 (inactive)
27 | CCN1CC(CCN2CCOCC2)C(c2ccccc2)(c2ccccc2)C1=O (stereo unspecified) [Doxapram] | 0.83 | 0.769 | -10.9 (inactive) | -11 (inactive)
28 | CCOC(=O)[C@H](CCc1ccccc1)N[C@@H](C)C(=O)N1Cc2ccccc2C[C@H]1C(=O)O [Quinapril] | 0.878 | 0.825 | -0.422 (inactive) | -6.78 (inactive)
29 | CCS(=O)(=O)CCn1c([N+](=O)[O-])cnc1C [Tinidazole] | 0.727 | 0.706 | -10.7 (inactive) | -14.2 (inactive)
30 | CCOC(=O)c1ccc(OC(=O)CCCCCNC(=N)N)cc1 [Gabexate] | 0.709 | 0.799 | -20.3 (inactive) | -14.2 (inactive)
31 | CC(=O)OCC(=O)[C@@]12OC3(CCCC3)O[C@@H]1C[C@H]1[C@@H]3CCC4=CC(=O)C=C[C@]4(C)[C@@]3(F)[C@@H](O)C[C@@]12C [Amcinonide] | 0.868 | 0.784 | -11.8 (inactive) | -42.6 (inactive)
32 | Cc1[nH]c(=O)c(C#N)cc1-c1ccncc1 [Milrinone] | 0.762 | 0.504 | -7.08 (inactive) | -15.7 (inactive)
33 | CC(=O)OCC(=O)[C@@]1(O)CC[C@H]2[C@@H]3C[C@H](C)C4=CC(=O)C=C[C@]4(C)[C@H]3[C@@H](O)C[C@@]21C [Methylprednisolone acetate] | 0.468 | 0.413 | -10.5 (inactive) | -15.1 (inactive)
34 | C=CC[C@@H]1/C=C(\C)C[C@H](C)C[C@H](OC)[C@H]2O[C@@](O)(C(=O)C(=O)N3CCCC[C@H]3C(=O)O[C@H](/C(C)=C/[C@@H]3CC[C@@H](O)[C@H](OC)C3)[C@H](C)[C@@H](O)CC1=O)[C@H](C)C[C@@H]2OC [Tacrolimus] | 0.687 | 0.587 | -24.6 (inactive) | -22.8 (inactive)
35 | CCCCNc1cc(C(=O)O)cc(S(N)(=O)=O)c1Oc1ccccc1 [Bumetanide] | 0.846 | 0.859 | -8.01 (inactive) | -11.3 (inactive)
36 | OC(Cn1cncn1)(Cn1cncn1)c1ccc(F)cc1F [Fluconazole] | 0.906 | 0.784 | 5.01 (inactive) | -19.9 (inactive)
37 | CCN(CC)CC1CCCCN1CC(=O)N1c2ccccc2C(=O)Nc2cccnc21 (stereo unspecified) [Otenzepad] | 0.774 | 0.692 | -9.61 (inactive) | -15.6 (inactive)
38 | NC(=O)c1cccnc1 [Niacinamide] | 0.96 | 0.901 | -7.93 (inactive) | -4.86 (inactive)
39 | C[C@]12CCC(=O)C=C1CC[C@@H]1[C@@H]2[C@@H](O)C[C@@]2(C)[C@H]1CC[C@]2(O)C(=O)CO [Hydrocortisone] | 0.712 ± 0.026 | 0.656 ± 0.11 | -10.9 (inactive) | -10.2 (inactive)
40 | CC1=C(C(=O)O)N2C(=O)[C@@H](NC(=O)[C@H](N)c3ccccc3)[C@H]2SC1 [Cephalexin] | 0.963 | 0.986 | -2.86 (inactive) | -1.59 (inactive)
41 | O=C(O)CCc1nc(-c2ccccc2)c(-c2ccccc2)o1 [Oxaprozin] | 0.677 | 0.752 | -17 (inactive) | -14 (inactive)
42 | CCOC(=O)C1=C(C)NC(C)=C(C(=O)OC)C1c1cccc([N+](=O)[O-])c1 (stereo unspecified) [Nitrendipine] | 0.92 | 1.09 | -7.81 (inactive) | 1.09 (inactive)
43 | C[C@]12C=CC(=O)C=C1CC[C@@H]1[C@@H]2[C@@H](O)C[C@@]2(C)[C@H]1CC[C@]2(O)C(=O)CO [Prednisolone] | 0.693 | 0.923 | -6.4 (inactive) | 0.38 (inactive)
44 | c1ccc2c(CC3=NCCN3)cccc2c1 [Naphazoline] | 1.1 | 1.06 | 13.7 (inactive) | 14 (inactive)
45 | COc1ccccc1OCCNCC(O)COc1cccc2[nH]c3ccccc3c12 (stereo unspecified) [Carvedilol] | 0.762 | 0.794 | -38.4 (inactive) | -16.8 (inactive)
46 | Oc1ccc(C2CNCCc3c2cc(O)c(O)c3Cl)cc1 (stereo unspecified) [Fenoldopam] | 0.941 | 0.611 | -10.8 (inactive) | -45 (inactive)
47 | CSc1nc2cc(Cl)c(Oc3cccc(Cl)c3Cl)cc2[nH]1 [Triclabendazole] | 0.682 | 0.685 | -23.9 (inactive) | -18.7 (inactive)
48 | C[C@H]1O[C@H](O[C@H]2[C@H](O)[C@@H](O)[C@@H](O[C@H]3[C@H](O)[C@@H](O)C(O)O[C@@H]3CO)O[C@@H]2CO)[C@H](O)[C@@H](O)[C@@H]1N[C@H]1C=C(CO)[C@@H](O)[C@H](O)[C@H]1O (stereo partly specified) [Acarbose] | 0.856 | 0.99 | -11.8 (inactive) | -6.72 (inactive)
49 | COC(=O)Nc1nc2cc(C(=O)c3ccccc3)ccc2[nH]1 [Mebendazole] | 0.624 | 0.207 | 71.4 | -22.3 (inactive)
